Measurements from PubChem BioAssay (NCI).
Compounds without any hit were thinned out: in the full panel of roughly 79,000, 15% have a hit. Active and inactive are the calls of the source. Cut-off read from the data, not from the text of the source: active = growth inhibition above about 70%; inactive = the rest.

Legend:
[1] = NCI Yeast Anticancer Drug Screen. Data for the rad52 strain (AID 147);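 note: 0% = growth of vehicle-treated control cultures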; settings: S. cerevisiae rad52 mutant growth inhibition, hits give high values
In short: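 The repair-mutant yeast strain was incubated with compounds, then growth was read and inhibition derived relative to vehicle.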

[2] = NCI Yeast Anticancer Drug Screen. Data for the wt1 strain (AID 149);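 note: 0% = growth of vehicle-treated wt1 cultures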; settings: S. cerevisiae wt1 strain (SPY 50644) growth inhibition, hits give high values
In short: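 Vehicle-normalised growth inhibition; strain wt1; compound exposure.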

[3] = NCI Yeast Anticancer Drug Screen. Data for the rad50EPP+ strain (AID 151);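 note: 0% = growth of vehicle-treated control cultures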; settings: S. cerevisiae rad50 mutant strain, hits give high values
In short: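 Vehicle-normalised growth inhibition; rad50EPP+ yeast strain, altered in DNA damage repair, compound-treated.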

[4] = NCI Yeast Anticancer Drug Screen. Data for the mgt1 strain (AID 153); settings: S. cerevisiae mgt1 mutant growth inhibition, hits give high values
In short: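 Vehicle-normalized growth inhibition is determined in mgt1 yeast, a strain selected for a defined alteration in DNA repair or cell cycle control.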

[5] = NCI Yeast Anticancer Drug Screen. Data for the rad50 strain (AID 155);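 note: 0% = growth of vehicle-only cultures of the same strain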; settings: S. cerevisiae rad50 strain growth inhibition, hits give high values
In short: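 A DNA repair-deficient yeast mutant serves as the test organism; compound-induced growth inhibition is calculated against vehicle-treated cells.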

[6] = NCI Yeast Anticancer Drug Screen. Data for the mec2-1 strain (AID 157); settings: S. cerevisiae mec2-1 strain, hits give high values
In short: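 Mutant yeast (mec2-1) grown with compound; growth inhibition relative to vehicle control reported.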

[7] = NCI Yeast Anticancer Drug Screen. Data for the rad14 strain (AID 159);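 note: 0% = growth of vehicle-treated control cultures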; settings: S. cerevisiae rad14 strain growth inhibition, hits give high values
In short: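 Vehicle-treated cultures served as the baseline for growth inhibition of a DNA repair-mutant yeast strain exposed to each compound.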

[8] = NCI Yeast Anticancer Drug Screen. Data for the sgs1 mgt1 strain (AID 161);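 note: 0% = growth of cultures given vehicle only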; settings: S. cerevisiae sgs1 mgt1 strain, hits give high values
In short: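 Percent growth inhibition was derived by comparing compound-exposed mutant yeast with vehicle-exposed cultures. The strain carries alterations in DNA damage repair.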

[9] = NCI Yeast Anticancer Drug Screen. Data for the CLN2oe strain (AID 163);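 note: 0% = growth of vehicle-only control cultures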; settings: S. cerevisiae CLN2oe strain, hits give high values
In short: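 Compounds are applied to yeast harbouring a defined cell-cycle control change; reduced growth compared with vehicle-treated controls gives the value.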

[10] = NCI Yeast Anticancer Drug Screen. Data for the cln2 rad14 strain (AID 165);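 note: 0% = growth equal to vehicle treated cultures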; settings: S. cerevisiae cln2 rad14 strain, hits give high values
In short: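 Readout is yeast growth inhibition versus vehicle-treated controls, using a strain with cln2 and rad14 alterations exposed to compound.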

[11] = NCI Yeast Anticancer Drug Screen. Data for the bub3 strain (AID 167); settings: S. cerevisiae bub3 mutant strain, hits give high values
In short: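 Inhibition values come from growth of compound-treated mutant yeast normalised to vehicle-treated controls.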

[12] = NCI Yeast Anticancer Drug Screen. Data for the wt2 strain (AID 169);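 note: 0% = growth of vehicle-treated yeast cultures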; settings: S. cerevisiae wt2 strain growth inhibition, hits give high values
In short: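 Against vehicle-treated controls, the growth of yeast exposed to each compound was compared, and the inhibition was recorded.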

[13] = NCI Yeast Anticancer Drug Screen. Data for the mlh1 strain (AID 171);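 note: 0% = growth of vehicle-treated control cultures of the same strain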; settings: S. cerevisiae mlh1 strain growth inhibition, hits give high values
In short: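 Measured: yeast growth. Reference: vehicle-treated controls. Organism: strain with a defined alteration affecting DNA damage repair or cell cycle control, treated with compound.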

[14] = NCI Yeast Anticancer Drug Screen. Data for the sgs1 strain (AID 173);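 note: 0% = growth of vehicle-only control cultures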; settings: S. cerevisiae sgs1 mutant, hits give high values
In short: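 Each compound was added to cultures of the altered yeast strain. Growth was recorded, and inhibition was derived by comparison with vehicle controls.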

[15] = NCI Yeast Anticancer Drug Screen. Data for the mlh1 rad18 strain (AID 175); settings: S. cerevisiae mlh1 rad18 strain growth inhibition, hits give high values
In short: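 Genetically defined yeast (DNA repair-deficient) exposed to compounds; growth inhibition determined relative to vehicle.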

[16] = NCI Yeast Anticancer Drug Screen. Data for the rad18 strain (AID 177); settings: S. cerevisiae rad18 mutant growth inhibition, hits give high values
In short: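 Vehicle-treated cultures served as the baseline for scoring compound-induced growth inhibition in DNA-repair-mutant yeast.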

[17] = at 5.0 µM (retest, dose inferred, filed as 0.5)
[18] = at 50.0 µM (retest, dose inferred, filed as 5.0)

Measured: growth inhibition

O=[N+]([O-])c1ccc2c(c1)C(N1CCN(CCO)CC1)Cc1ccc(F)cc1S2 (stereo not drawn)
inactive: [1]; at 1.2 µM -2% | [1]; at 3.7 µM -2% | [1]; at 11.0 µM -3% | [1]; at 33.0 µM -2% | [1]; at 100.0 µM 18% | [2]; at 1.2 µM -2% | [2]; at 3.7 µM -3% | [2]; at 11.0 µM -3% | [2]; at 33.0 µM -3% | [2]; at 100.0 µM 15% | [3]; at 1.2 µM -2% | [3]; at 3.7 µM -1% | [3]; at 11.0 µM -1% | [3]; at 33.0 µM -1% | [3]; at 100.0 µM 1% | [4]; at 1.2 µM -1% | [4]; at 3.7 µM -3% | [4]; at 11.0 µM -5% | [4]; at 33.0 µM -4% | [4]; at 100.0 µM 34% | [5]; at 1.2 µM 1% | [5]; at 3.7 µM 1% | [5]; [17] 3% | [5]; at 11.0 µM 1% | [5]; at 33.0 µM 2% | [5]; at 50.0 µM 44.2% | [5]; at 100.0 µM 62% | [6]; at 1.2 µM -8% | [6]; at 3.7 µM -2% | [6]; [17] 0% | [6]; at 11.0 µM -4% | [6]; at 33.0 µM -4% | [6]; [18] 48% | [6]; at 50.0 µM -3.7% | [6]; at 100.0 µM 8% | [7]; at 1.2 µM -2% | [7]; at 3.7 µM -1% | [7]; at 11.0 µM 1% | [7]; at 33.0 µM 15% | [8]; [17] 13% | [9]; at 1.2 µM -6% | [9]; at 3.7 µM -5% | [9]; at 11.0 µM 0% | [9]; at 33.0 µM 1% | [9]; at 100.0 µM 20% | [10]; [17] 2% | [10]; [18] 43% | [11]; at 1.2 µM -1% | [11]; at 3.7 µM -4% | [11]; [17] -2% | [11]; at 11.0 µM 0% | [11]; at 33.0 µM -5% | [11]; at 50.0 µM -1.1% | [11]; at 100.0 µM 24% | [12]; at 1.2 µM -2% | [12]; at 3.7 µM -3% | [12]; at 11.0 µM -3% | [12]; at 33.0 µM -3% | [12]; at 100.0 µM 36% | [13]; at 1.2 µM -3% | [13]; at 3.7 µM -3% | [13]; at 11.0 µM -2% | [13]; at 33.0 µM -3% | [13]; at 100.0 µM 35% | [14]; at 1.2 µM -1% | [14]; at 3.7 µM -1% | [14]; at 11.0 µM -2% | [14]; at 33.0 µM 0% | [15]; [17] 0% | [15]; [18] -13% | [15]; at 50.0 µM 44.4% | [16]; at 1.2 µM -3% | [16]; at 3.7 µM -5% | [16]; at 11.0 µM -3% | [16]; at 33.0 µM 0% | [16]; at 100.0 µM 64%
active: [5]; [18] 71% | [7]; at 100.0 µM 93% | [8]; [18] 90% | [8]; at 50.0 µM 72.8% | [10]; at 50.0 µM 78.6% | [11]; [18] 79% | [14]; at 100.0 µM 80%
